Source: PubChem BioAssay AID2284094 (EPA ToxCast)
The source made the active and inactive calls. The calls were made as follows: active = hit-call score of the fitted dose curve at least 0.9, where 1 is the maximum; inactive = score below 0.9.

The molecules below were run against human VHR Phosphatase, DUSP3 (gene 1845) (UniProt P51452) (assay: ERF_FR_ENZ_hDUSP3: Eurofins (ERF) Enzymatic Assay for human VHR Phosphatase).
Experimental: ERF_FR_ENZ_hDUSP3 is a biochemical, single-readout assay that uses extracted gene-proteins in a cell-free assay. Measurements were taken 0.5 hour after chemical dosing in a 96-well plate. See VHR Human Phosphatase Enzymatic Assay, PhosphataseProfiler.ERF_FR_ENZ_hDUSP3 is an assay component calculated from the ERF_FR_ENZ_hDUSP3 assay. It is designed to measure enzyme activity using a type of enzyme reporter as detected by fluorescence intensity with spectrophotometry technology.Data from the assay component ERF_FR_ENZ_hDUSP3 was analyzed at the assay endpoint, ERF_FR_ENZ_hDUSP3, in the positive analysis fitting direction relative to DMSO as the negative control and baseline of activity. Using a type of enzyme reporter, loss-of-signal activity can be used to understand changes in enzymatic activity as they relate to gene DUSP3. To generalize the intended target to other relatable targets, this assay endpoint is annotated to the […].
Human recombinant protein phosphatase VHR expressed in E. coli is used. Test compound and/or vehicle is preincubated with 0.2 mU/ml enzyme for 15 minutes at 37C in modified HEPES buffer pH 7.2. The reaction is initiated by addition of 100 uM DiFMUP for 60 minutes. Determination of the amount of DiFMU formed is read spectrofluorimetrically at 358 nm/450 nm. Compounds are screened at 10 uM.

Chain of human VHR Phosphatase, DUSP3 (gene 1845) (P51452 whole entry, looked up): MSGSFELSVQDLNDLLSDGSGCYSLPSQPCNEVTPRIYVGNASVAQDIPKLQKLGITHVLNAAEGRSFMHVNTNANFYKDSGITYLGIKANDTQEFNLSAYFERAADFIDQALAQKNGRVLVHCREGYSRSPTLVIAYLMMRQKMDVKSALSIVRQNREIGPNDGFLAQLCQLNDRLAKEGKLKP

Question: With `O=C(/C=C/c1ccc(O)cc1)CC(=O)/C=C/c1ccc(O)cc1` as the molecule, how does the AC50 read?
Answer: The AC50 was 1.01 nM (active).
